Screens (PubChem BioAssay)
Sampled rows, rich in hits. Any-hit rate of the full collection: about 0.3%.
mcGAS lum: cyclic GMP-AMP synthase inhibitors, mouse, primary biochemical chemiluminescence | Q8C6L5 | recombinant cGAS, Kinase-Glo ATP depletion luminescence | inhibition, % at 12.5 µM | actives 0.15% (n = 160,000);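 also: 0% = negative control wells and 100% = reference inhibitor with no enzyme activity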
NPYLR7 ag: agonists of mosquito NPYLR7 receptor, primary screen, cell-based, Aedes aegypti, calcium fluorescence, mosquito biting behavior; Aedes aegypti neuropeptide Y-like receptor 7 (NPYLR7); HEK293T NPYLR7/Galpha15, GCaMP6s calcium fluorescence; activation, % at 10 µM; actives 0.15% (n = 270,000); in the data active = activation above about 40%;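 also: 0% = vehicle and 100% = reference agonist at the receptor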
hcGAS lum: Primary biochemical luminescence assay for human cyclic GMP-AMP synthase inhibitors; actives 0.081% (n = 290,000); recombinant h-cGAS, ATP depletion, Kinase-Glo luminescence; AID 1259398, 2018; inhibition, % at 12.5 µM; Q8N884;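 also: 0% = vehicle reaction and 100% = reaction without DNA for no activity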
Target sequence (Q8N884 whole entry, looked up): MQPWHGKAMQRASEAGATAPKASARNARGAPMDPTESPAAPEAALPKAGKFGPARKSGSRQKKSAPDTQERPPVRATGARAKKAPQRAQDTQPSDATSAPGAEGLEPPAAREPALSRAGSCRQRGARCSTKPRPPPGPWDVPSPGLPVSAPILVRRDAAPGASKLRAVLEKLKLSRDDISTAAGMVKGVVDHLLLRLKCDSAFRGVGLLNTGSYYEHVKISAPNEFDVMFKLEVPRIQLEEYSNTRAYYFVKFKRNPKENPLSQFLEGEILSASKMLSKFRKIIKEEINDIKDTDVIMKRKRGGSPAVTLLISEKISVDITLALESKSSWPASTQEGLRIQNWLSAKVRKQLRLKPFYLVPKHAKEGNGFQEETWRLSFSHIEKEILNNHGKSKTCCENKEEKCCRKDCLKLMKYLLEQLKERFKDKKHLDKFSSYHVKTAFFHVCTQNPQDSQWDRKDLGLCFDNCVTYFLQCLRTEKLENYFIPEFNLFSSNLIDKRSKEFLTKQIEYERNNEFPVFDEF
* = called active by the depositor; / = no result given; ! = not confirmed by another sample. Rule as the data show it, unless noted: active = inhibition above about 40%; inactive = the rest.

SMILES	mcGAS lum	NPYLR7 ag	hcGAS lum
CC(=O)c1ccc(-n2c(=O)c3ccccc3c3ccccc3c2=O)cc1	/	4.2	-5.6
c1nc(N2CCCCCC2)c2cn[nH]c2n1	/	11.8	0.2
C[N+]1=C(CC=Nc2ccccc2)SCC1	/	-0.8	-3.4
Cc1sc(Br)cc1S(=O)(=O)N(C)CCN(C)C	/	3.5	-11.3
Cc1ccc(C)c(NC(=O)C2CCCN(C(=O)c3ccoc3)C2)c1 (stereo not drawn)	/	0.4	-15.3
COc1ccc(NC(=O)c2ccc(NC(C)C)nc2)cn1	-4.8	6.2	-4.2
Cc1nc2cc(F)c(F)cc2n1Cc1csc(C(C)C)n1	/	-1.4	-4.1
Cc1cc(O)c(CN2CCN(C)CC2)c2c1C(=O)/C(=C/c1ccncc1)O2	-1.6	26.2	-3.5
CN(c1ccccc1)S(=O)(=O)c1cccc(NS(=O)(=O)c2cc(Cl)ccc2Cl)c1	/	-9.7	-0.6
O=C(NCc1ccncc1)c1cc(-c2ccc(F)cc2)nc2cc(-c3ccccc3)nn12	-7.5	-0.7	0.1
CCn1c(O)c(C=Nc2c(C#N)c(C)c(C)n2C2CCCCC2)c(=O)n(CC)c1=S	-9.3	69.0*	-23.9
Cc1ccccc1C(=O)N(CCCN(C)C)c1nc2c(F)cccc2s1	-7.3	3.1	-6.5
CCc1cc(=O)[nH]c2n[nH]c(=S)n12	/	-3.3	3.2
COc1cccc(CCNC(=O)c2ccc(Nc3cccc(C(F)(F)F)c3)nc2)c1	-3.6	3.6	-6.7
O=C(C1=NN(c2ccccc2)C2C(=O)N(c3ccccc3)C(=O)C12)c1ccccc1 (stereo not drawn)	-3.6	64.5*	-5.0
COC(=O)C1CCN(C(=O)Cn2cc(C(F)(F)F)cc(Cl)c2=O)CC1	/	0.8	-11.6
O=C(CC1C(=O)NCCN1Cc1c(F)cccc1Cl)NCCc1ccc(O)cc1 (stereo not drawn)	/	22.6	-7.7
O=C(C(O)c1ccc(F)cc1)N1CC(c2ccncc2)C1 (stereo not drawn)	/	5.5	-5.6
N#CC(=CC=Cc1ccco1)C(N)=S	79.2*	6.1	61.3*
O=C(NCCN1CCCC1)c1cc2n(n1)CCN(Cc1ccccc1C(F)(F)F)C2=O	-2.5	8.5	2.7
COc1cccc(CNC2CC2)c1OCc1nc(CO)cs1	/	46.2*	-1.6
CCOC(=O)c1cc(C(C)(C)C)n(C2CCN(C(=O)c3ccc4snnc4c3)CC2)n1	-1.0	25.1	-3.9
Nc1c2ccccc2nc2ccccc12	/	2.2	72.0*
C=CCCC(O)CN(CCC)Cc1c(CC)nn(-c2ccccc2)c1Oc1ccccc1OC (stereo not drawn)	-5.4	3.4	-6.8
CC(C)CN1C(=O)C(=Cc2c(N3CCN(CCO)CC3)nc3ccccn3c2=O)SC1=S	-5.1	79.0*	-3.6
SMILES	mcGAS lum	NPYLR7 ag	hcGAS lum
O=c1c(-c2ccc(O)cc2)coc2cc(O)cc(O)c12	-0.7	-0.3	-0.9
O=S(=O)(Nc1cccc(N2CCC(NCCc3cccs3)CC2)c1)c1ccc(F)cc1	-7.0	13.0	-3.7
CCCOc1ccc(OCC(=O)NCC2CC2)cc1	-17.0	6.2	-10.0
Cc1nc2nc(-c3cccc(Cl)c3)cc(C(=O)O)c2[nH]1	-2.3	-2.4	-4.5
Cc1cc(C=C2Sc3ccccc3N2C)cc(C)[n+]1-c1ccccc1	/	75.5*	-2.7
O=C(NCCc1ccc(-n2cccn2)cc1)c1ccc2c(c1)OCO2	-8.6	-5.0	-2.5
O=C1C2C3C=CC(CC3)C2C(=O)N1/N=C\c1cc([N+](=O)[O-])c(O)cc1O (stereo not drawn)	66.2*	-9.7	0.2
CC[n+]1c2ccccc2cc2ccccc21	/	9.7	-2.7
Cc1cc(=O)n2[nH]cc(-c3ccc(F)cc3)c2n1	/	-14.3	-6.7
O=C(O)CCN1C(=O)/C(=C/c2ccc(O)cc2)SC1=S	-0.5	92.2*	-4.2
CCN1C(=O)/C(=C2\SC(=S)NC2=O)c2ccccc21	35.1	-20.7	7.4
O=c1cc(CSCc2ccccc2C(F)(F)F)nc2ccccn12	-15.7	-1.6	-6.1
N#CC(C#N)=C1C=C2C=C(N3CCCCCC3)CCC2CC1 (stereo not drawn)	-4.2	673.2*	-6.3
COc1cc([N+](=O)[O-])ccc1-c1ccc(/C=C2/NC(=S)NC2=O)o1	-1.0	0.8	-2.9
COc1ccc2c(c1)OCC(C=C(C#N)S(=O)(=O)c1ccc(Br)cc1)=C2	/	93.1*	-6.5
COc1cccc(C(=O)N(CC(=O)N2CC(=O)N(c3cccc(Cl)c3C)C2)Cc2ccccc2)c1	-5.8	/	-10.9
CCN1C(=O)C2(SC(C)(C)CN2C(=O)NC2CCCCC2)c2cc(F)ccc21 (stereo not drawn)	-5.5	6.3	-8.5
CNC[C@@H](O)c1ccc(O)c(O)c1	/	54.5*	-2.6
O=c1cc(-c2ccccc2)oc2cc(O)c(O)cc12	29.1	-4.3	33.6
Cc1cc(-c2ccco2)nc2cc3c(cc12)OCO3	/	-0.1	0.7
Cc1c2c(nc3cc4c(cc13)OCO4)CCc1ccccc1-2	/	1.8	46.7*
Cc1ccc(N(CCC#N)C(=O)CN2CCCc3ccccc32)cc1C	-17.4	22.3	-6.0
Cc1cc(O)c(CN2CCCCC2)c2c1C(=O)/C(=C/c1cc3ccccc3o1)O2	-5.0	50.0*	-4.4
Cc1ccc2nc(CN(C)C(=O)C3CC4(CCNCC4)CN3)[nH]c2c1 (stereo not drawn)	/	17.4	-4.1
CCOC(=O)C1CCN(C(=O)C(C)n2ccsc2=NC(=O)c2cccc(C(F)(F)F)c2)CC1 (stereo not drawn)	/	-8.2	3.0
SMILES	mcGAS lum	NPYLR7 ag	hcGAS lum
Oc1cc(O)c2c(c1)O[C@H](c1ccc(O)c(O)c1)[C@@H](O)C2	-5.0	-1.4	-2.0
COc1cc(C=C(C#N)S(=O)(=O)c2cc(Cl)ccc2Cl)cc(Br)c1O	/	66.3*	-4.6
COc1cc(OC)cc(C(=O)Nc2c(C)nc3c(C)cccn3c2=O)c1	/	-0.1	-10.4
CC(C)(O)CSCCNC(=O)N1CCc2c(F)ccc(F)c2C1	/	-3.9	-3.0
Cc1ccc2oc(-c3ccc(N)cc3)nc2c1	-5.0	-4.7	-2.2
O=C(O)C1=CC(=C(c2ccc(O)c(C(=O)O)c2)c2ccc(O)c(C(=O)O)c2)C=CC1=O	106.3*	-3.0	79.7*
Cc1cccn2cc(C(=O)N3CCC(c4ccnc(-c5ccncc5)c4)C3)nc12 (stereo not drawn)	/	0.4	-2.5
Cc1ccc(C=C2NC(=S)N(Cc3ccccc3)C2=O)o1	/	14.4	-6.2
CC(C)OC(=O)C(C(=O)C(F)(F)F)c1cc(NS(=O)(=O)c2ccc(Cl)cc2)ccc1O (stereo not drawn)	/	43.9*	-7.3
